Structures can show the parent of a compound that is named as a salt.
How the values were obtained:
HCC1937 = experiment: relative cell viability, compound alone, vs DMSO (fraction of DMSO control); higher = less growth inhibition; details: 72 h
MDA-MB-231 = experiment: as above; details: 72 h
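Note: viability read out with the CCK-8 kit in 96-well plates, screening a set of 303 compounds acting on lipid metabolism targets.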

CC(C)c1c(C(=O)Nc2ccccc2)c(-c2ccccc2)c(-c2ccc(F)cc2)n1CC[C@@H](O)C[C@@H](O)CC(=O)O [Atorvastatin Calcium]
relative cell viability (HCC1937): 0.657
relative cell viability (MDA-MB-231): 0.569

CCN(CC)CCN(Cc1ccc(-c2ccc(C(F)(F)F)cc2)cc1)C(=O)Cn1c(SCc2ccc(F)cc2)nc(=O)c2c1CCC2 [Darapladib]
relative cell viability (HCC1937): 0.0924
relative cell viability (MDA-MB-231): 0.22

COC(=O)CN(c1ccc(CN(c2ccc(OCc3ccc(C)cc3)c(C(=O)OC)c2)S(=O)(=O)Cc2ccccc2)cc1)S(C)(=O)=O
relative cell viability (HCC1937): 0.894
relative cell viability (MDA-MB-231): 0.921

O=C(O)Cn1nnc(-c2cc(N3CCC(Oc4cc(F)ccc4Br)CC3)no2)n1
relative cell viability (HCC1937): 0.842
relative cell viability (MDA-MB-231): 0.882

Cc1ccc(C)c(OCCCC(C)(C)C(=O)O)c1 [Gemfibrozil]
relative cell viability (HCC1937): 0.736
relative cell viability (MDA-MB-231): 0.783

CCN(CC)C(=O)N1CCN(C)CC1 [Diethylcarbamazine citrate]
relative cell viability (HCC1937): 0.699
relative cell viability (MDA-MB-231): 0.856

CC(C)(O)[C@@H]1Cc2cc3ccc(=O)oc3cc2O1 [marmesin]
relative cell viability (HCC1937): 0.74
relative cell viability (MDA-MB-231): 0.866

Cc1nc2ccc(NCc3cccc(C(F)(F)F)c3)cc2n(CCNC(=O)CO)c1=O
relative cell viability (HCC1937): 0.667
relative cell viability (MDA-MB-231): 0.835

CC(C)Cc1ccc([C@H](C)C(=O)O)cc1 [Dexibuprofen]
relative cell viability (HCC1937): 1.36
relative cell viability (MDA-MB-231): 0.905

CC(C)[C@H]1CC[C@H](C(=O)N[C@H](Cc2ccccc2)C(=O)O)CC1 [Nateglinide]
relative cell viability (HCC1937): 0.682
relative cell viability (MDA-MB-231): 0.869

O=c1c(-c2ccc(O)cc2)coc2cc(O)ccc12 [Daidzein]
relative cell viability (HCC1937): 1.13
relative cell viability (MDA-MB-231): 0.863

c1cc(-c2cnn3cc(-c4ccc(OCCN5CCCCC5)cc4)cnc23)ccn1 [Dorsomorphin dihydrochloride]
relative cell viability (HCC1937): 0.138
relative cell viability (MDA-MB-231): 0.301

CN(CCOc1ccc(CC2SC(=O)NC2=O)cc1)c1ccccn1 (configuration not stated) [Rosiglitazone HCl]
relative cell viability (HCC1937): 0.781
relative cell viability (MDA-MB-231): 0.947

COc1ccc(/C=C/c2cc(O)cc(O[C@@H]3O[C@H](CO)[C@@H](O)[C@H](O)[C@H]3O)c2)cc1 [Deoxyrhapontin]
relative cell viability (HCC1937): 0.932
relative cell viability (MDA-MB-231): 0.995

COC(=O)N(CC(=O)O)Cc1cccc(OCc2nc(-c3ccc(Cl)cc3)oc2C)c1
relative cell viability (HCC1937): 1.08
relative cell viability (MDA-MB-231): 0.834

Cc1nc(-c2nc(-c3ccc(OC(F)(F)F)cc3)no2)nn1Cc1cccc(N2CCC(S(C)(=O)=O)CC2)c1
relative cell viability (HCC1937): 0.93
relative cell viability (MDA-MB-231): 0.775

Cc1nc2c([nH]1)c(=O)n(C)c(=O)n2Cc1ccco1 [Furafylline]
relative cell viability (HCC1937): 0.721
relative cell viability (MDA-MB-231): 0.924

O=c1oc2ccccc2cc1O [3-Hydroxycoumarin]
relative cell viability (HCC1937): 1.02
relative cell viability (MDA-MB-231): 1.05

Cc1ccc(Oc2nc3cc(-c4ccc(-c5ccccc5)cc4)c(Cl)cc3[nH]2)cc1C(=O)O
relative cell viability (HCC1937): 0.95
relative cell viability (MDA-MB-231): 0.92

CC(C)(Oc1ccc(Cl)cc1)C(=O)O [Clofibric acid]
relative cell viability (HCC1937): 1.24
relative cell viability (MDA-MB-231): 0.825

O=C(O)C(=O)Nc1sc2c(c1C(=O)O)CCNC2
relative cell viability (HCC1937): 1.01
relative cell viability (MDA-MB-231): 0.872

O=C(O)c1cccc(N=Nc2c(O)[nH]c3ccc(S(=O)(=O)NCc4ccc(F)cc4)cc23)c1
relative cell viability (HCC1937): 0.885
relative cell viability (MDA-MB-231): 0.938

CC(=O)c1c(C)cc2cccc(O)c2c1O [Nepodin]
relative cell viability (HCC1937): 0.75
relative cell viability (MDA-MB-231): 0.797

CN1CCN(c2ccc(/C=C(\C#N)c3ccccc3Br)cc2)CC1 [DG172 (dihydrochloride)]
relative cell viability (HCC1937): 0.933
relative cell viability (MDA-MB-231): 0.965

O=S(=O)(c1ccccc1)N(CC(F)(F)F)c1ccc(C(O)(C(F)(F)F)C(F)(F)F)cc1
relative cell viability (HCC1937): 0.957
relative cell viability (MDA-MB-231): 1.23

CCCc1cc(-c2nc(-c3ccc(NS(C)(=O)=O)cc3)cs2)ccn1
relative cell viability (HCC1937): 0.669
relative cell viability (MDA-MB-231): 0.926

CC(C)(Oc1ccc(C(=O)c2ccc(Cl)cc2)cc1)C(=O)O [Choline Fenofibrate]
relative cell viability (HCC1937): 0.928
relative cell viability (MDA-MB-231): 1.07

Nc1ccc(C(=O)O)c(O)c1 [Aminopar]
relative cell viability (HCC1937): 1.1
relative cell viability (MDA-MB-231): 0.911

CC(C)OC(=O)C(C(=O)OC(C)C)=C1SC=CS1 [Malotilate]
relative cell viability (HCC1937): 0.686
relative cell viability (MDA-MB-231): 0.828

O=C1C(SCCO)=C(SCCO)C(=O)c2ccccc21
relative cell viability (HCC1937): 0.777
relative cell viability (MDA-MB-231): 0.875

CN(C)CCOC(=O)COc1ccc(Cl)cc1 [Meclofenoxate hydrochloride]
relative cell viability (HCC1937): 0.782
relative cell viability (MDA-MB-231): 0.933

O=C(Nc1cnccc1Cl)N1CCN(Cc2ccc3c(c2)OC(F)(F)O3)CC1
relative cell viability (HCC1937): 0.747
relative cell viability (MDA-MB-231): 0.771

CC(C)CCC[C@@H](C)[C@H]1CC[C@H]2[C@@H]3CC=C4C[C@@H](O)CC[C@]4(C)[C@H]3CC[C@]12C [Cholesterol]
relative cell viability (HCC1937): 0.91
relative cell viability (MDA-MB-231): 1.01

COc1cc(C(C)=O)ccc1O [Acetovanillone]
relative cell viability (HCC1937): 0.833
relative cell viability (MDA-MB-231): 0.891

Cc1cc([N+](=O)[O-])ccc1NS(=O)(=O)c1cc(Cl)ccc1Cl
relative cell viability (HCC1937): 0.579
relative cell viability (MDA-MB-231): 0.795

COc1cc(N(C)C)cc(CN(C)CCc2ccc([N+](=O)[O-])cc2)c1O [CDC25 Phosphatase Inhibitor I]
relative cell viability (HCC1937): 0.966
relative cell viability (MDA-MB-231): 0.976

Reference: the supplement of paper PMC9492666
